# Only some compounds are listed: those with a hit (about 32% of all), similar ones and a draw of the others.
# CYP2C19 inh – human CYP2C19 inhibition; 96,000 tested, 21% active; P33261; inhibition, % at 5 µM; CYP2C19 Supersomes, luciferin-H EGE luminescence, 30 min;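 active means CYP2C19 inhibition above a set limit at 5 µM in the primary screen, cut at about 50% in these data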
# CYP2C9 inh – blocks human cytochrome P450 2C9; P11712; CYP2C9 Supersomes, luciferin-H conversion, luminescence; inhibition, % at 5 µM; 96,000 tested, 20% active; AID 777;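 active means blocking of liver enzyme CYP2C9 beyond about 50% at 5 µM, limit read from the data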
# Target sequence (P11712 whole entry, looked up): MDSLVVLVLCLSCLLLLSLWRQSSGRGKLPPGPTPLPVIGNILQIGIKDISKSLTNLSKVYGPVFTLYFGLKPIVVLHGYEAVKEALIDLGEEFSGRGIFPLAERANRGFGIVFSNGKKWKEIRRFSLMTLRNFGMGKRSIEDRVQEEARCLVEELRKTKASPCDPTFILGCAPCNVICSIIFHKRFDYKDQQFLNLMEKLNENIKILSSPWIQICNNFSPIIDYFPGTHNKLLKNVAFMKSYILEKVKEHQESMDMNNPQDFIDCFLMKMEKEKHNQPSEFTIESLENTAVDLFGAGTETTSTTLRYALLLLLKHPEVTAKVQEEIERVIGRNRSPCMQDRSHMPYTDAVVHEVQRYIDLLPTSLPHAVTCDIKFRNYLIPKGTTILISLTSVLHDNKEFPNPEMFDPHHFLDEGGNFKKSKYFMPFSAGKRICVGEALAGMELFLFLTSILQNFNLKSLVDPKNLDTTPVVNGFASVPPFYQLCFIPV
# CYP2C9 activ – CYP2C9 (human) activation. P11712. recombinant CYP2C9, luciferin-H conversion, luminescence; hits give high values; factor 1 = untreated enzyme, 0 = blocked. activation factor at 5 µM. 96,000 tested, 1.4% active. AID 1024;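 active means activation factor of 2 or more for CYP2C9 at a 5 µM dose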
# PostGolgi ctrl – yeast control strain growth, post-Golgi counter-screen | inhibition, % at 10 µM | 98,000 tested, 5% active | efflux-deficient yeast background strain, growth absorbance A615, 16 h
# CYP2C19 activ – cytochrome P450 2C19 (human) activation; P33261; recombinant CYP2C19, luciferin-H EGE luminescence; hits give high values; 0 = fully inhibited enzyme, 1 = untreated enzyme; activation factor at 5 µM; 96,000 tested, under 10 active;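 active means activation factor of at least 2 at 5 µM in the primary screen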
# PostGolgi yeast – growth inhibition of a yeast mutant, post-Golgi transport screen; post-Golgi transport phenotypic cell assay; inhibition, % at 10 µM; 98,000 tested, 0.9% active; AID 739;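 further: yeast cells grown in 1536-well plates; yeast grown about 18 h at 30C before absorbance read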
# Numbers stand for hits; 0 = inactive; - = no result given. Unless noted, no stated cut-off is given here; in the data, active means inhibition above about 30%; inactive means the rest.
SMILES,CYP2C19 inh,CYP2C9 inh,CYP2C9 activ,PostGolgi ctrl,CYP2C19 activ,PostGolgi yeast
Cn1c(SCC(=O)N2CCc3ccccc32)nnc1C1CC1,76,0,0,0,0,0
O=C(Nc1ccc(Cc2ccncc2)cc1)C1CCC(N2C(=O)C3CC=CCC3C2=O)CC1 (stereo not given),58,67,0,0,0,0
O=C(NCCCN=C1NS(=O)(=O)c2ccccc21)c1ccc(S(=O)(=O)N2CCCCC2)cc1,0,54,0,0,0,0
CCOC(=O)Cn1nnc(-c2ccc(OCC(C)C)cc2)n1,0,0,0,0,0,0
CN(C)CCNC(=S)Nc1ccc(Cl)cc1,0,0,0,0,0,0
Cc1ccc2oc(=O)c3cnn(CC(=O)NCCCOC(C)C)c3c2c1,0,0,0,0,0,0
CCc1ccccc1NC(=O)c1nnn(CC(=O)Nc2ccccc2C)c1N,0,0,0,0,0,0
Cn1c(=O)c(-c2ccccc2N)nc2ccccc21,0,0,0,0,0,-
Cc1cc(S(=O)(=O)N2CCCC2)c(C)s1,0,0,0,0,0,0
CCCC(=O)Nc1ccccc1NC(=O)c1cc(OC)c(OC)c(OC)c1,0,71,0,0,0,0
CC(=O)Nc1cc(C(F)(F)F)ccc1N1CCOCC1,0,0,0,0,0,0
COc1cc2c(cc1OC)C(C(=O)N1CCN(c3ccccc3)CC1)C(c1cccs1)N(C)C2=O (stereo not given),0,0,0,0,0,0
Nc1c(C(=O)c2ccccc2)oc2ccccc12,85,0,0,0,0,0
O=C(O)CCNc1cc2ccccc2cc1C(=O)O,0,0,0,0,0,0
COc1cc(C)c(S(=O)(=O)N2CCN(C)CC2)cc1C,62,0,0,0,0,0
O=C(CSc1nnc(-c2ccccc2Br)o1)N1CCc2ccccc2C1,0,0,0,0,0,0
COc1cccc(C(=O)N(Cc2nc(-c3ccc(C)cc3)no2)C(C)C)c1,0,0,0,0,0,0
CCCc1nnc(SCC(=O)N2CCCCC2)n1CC1CCCO1 (stereo not given),0,0,0,0,0,0
CCOc1ccc(CC(=O)NCc2cn3c(C)csc3n2)cc1,0,0,0,0,0,0
CCCCCn1c2nc3ccccc3nc2c2c(=O)n(CC(C)C)cnc21,0,0,0,0,0,0
Cc1ccc(C2NC(=O)c3c(sc4c3CCN(C)C4)N2)s1 (stereo not given),0,0,0,0,0,0
O=C(c1n[nH]c(=O)c2ccccc12)N1CCN(c2ccc(F)cc2)CC1,0,0,0,0,0,0
COc1ccccc1NC(=O)C1CC(=O)OC1c1ccccc1 (stereo not given),78,0,0,0,0,0
O=C1c2ccccc2C(=O)N1CCSC(=S)N1CCOCC1,55,0,0,0,0,0
COCCN(CCOC)Cc1c(C)[nH]c2c(C)c(C)ccc2c1=O,0,0,0,0,0,0
SMILES,CYP2C19 inh,CYP2C9 inh,CYP2C9 activ,PostGolgi ctrl,CYP2C19 activ,PostGolgi yeast
COc1ccc(CCNC(=O)C2CCN(c3ccc(N4CCOCC4)nn3)CC2)c(OC)c1,0,0,0,0,0,0
Cc1ccccc1N(CC(=O)Nc1ccccc1C(=O)O)S(C)(=O)=O,0,89,0,0,0,0
CCC(=O)N1CCc2cc(S(=O)(=O)CCC(=O)NCCc3ccccc3)ccc21,0,50,0,0,0,0
O=C(O)CSc1nnc(-c2cccnc2)n1Cc1ccccc1,0,0,0,0,0,0
O=C(CN1C(=O)NC2(CCOc3ccccc32)C1=O)Nc1ccc2c(c1)OCCO2 (stereo not given),0,50,0,0,0,0
Clc1ccc(C2=Nn3c(nnc3-c3n[nH]c4c3CCC4)SC2)cc1Cl,-,-,-,38.4,-,0
Cc1ccc(NC(=O)CC2COc3ccccc3O2)cc1 (stereo not given),68.7,0,0,0,0,0
CCOC(=O)C1=C(c2ccccc2)Nc2ncnn2C1c1ccc(OC)c(OC)c1OC (stereo not given),0,0,0,0,0,0
O=c1cc2c(nn1Cc1cccc(Cl)c1)-c1ccccc1CC2,84,100,0,76,0,0
O=C(CN1CCC2(CC1)OCCO2)c1c[nH]c2ccccc12,81.0,0,0,0,0,0
COc1ccc(CCCC(=O)NC2CCCCC2)cc1,0,0,0,0,0,0
CC1(C(=O)CSc2nc3ccccc3[nH]2)CCC(=O)O1 (stereo not given),-,-,-,0,-,0
CCCSC1=N/C(=C\c2ccsc2)C(=O)S1,0,0,0,0,0,0
CCCCn1c(SCC(=O)c2ccc3c(c2)OCCO3)nnc1-c1ccco1,0,56,0,0,0,0
COc1ccccc1NS(=O)(=O)c1cccc2cccnc12,70,0,0,0,0,0
CCOC(=O)C1CCCN(S(=O)(=O)c2ccc(Br)s2)C1 (stereo not given),83,0,0,0,0,0
O=C(Nc1cccn(Cc2c(Cl)cccc2Cl)c1=O)c1c(Cl)cccc1Cl,0,0,0,93,0,0
Cc1cc(OCc2nc(-c3ccc(NC(=O)c4cccnc4)cc3)no2)ccc1Cl,0,0,0,0,0,0
CCOc1ccc(C(CCc2ccccc2)NC(=O)c2ccccc2)cc1OCC (stereo not given),76,68,0,0,0,0
CCCCNC(=O)CSc1nc2ccccc2c(=O)n1Cc1ccc2c(c1)OCO2,84,0,0,0,0,0
Cn1c(O)c(C=Nc2ccc(Cc3ccncc3)cc2)c(=O)n(C)c1=O,88,73,0,-,0,-
Cc1noc(C)c1C(=O)Nc1ccccc1-c1ccccc1,0,0,0,0,0,0
c1ccc(-c2nnc3sc(-c4ccncc4)nn23)cc1,0,0,0,0,0,0
Cn1c(=O)n(C)c2cc(S(=O)(=O)NCCO)ccc21,0,0,0,0,0,0
Cc1nc(NC(C)c2ccccc2)c2c3c(sc2n1)CCC3 (stereo not given),83.8,55.9,0,0,0,0
COc1ccc(C2CC(c3ccc(Br)cc3)Nc3nc(N)nn32)cc1 (stereo not given),0,51,0,0,0,0
Cc1ccc(-n2nc(C)c(NS(=O)(=O)c3ccccc3)c2C)cc1C,0,96,0,0,0,0
COc1ccccc1C(=O)NC(C)c1ccccc1 (stereo not given),56,0,2.4,0,0,0
O=S(=O)(c1ccc(Br)s1)N1CCCCC1,73,0,0,0,0,0
CCCNC(=O)c1cccc(Cn2nc(C)c(Br)c2C)c1,85,63,0,0,0,0
